Values joined by “and” are separate entries in the source; they are usually repeats but may differ in a detail not shown here. Identical values can stand only once. The whole screen tested about 120,000 compounds, of which about 5,300 (4.4%) were called active. Another 22% or so got no clear call; they are omitted. Calls come from the whole dose curve; as a rule, active = well fitted inhibition curve with a large enough effect; inconclusive = small, poorly fitted or top-dose-only effect; inactive = no such curve, though single readings can be large or run the other way. For the sample, actives were picked, then their nearest neighbours and some compounds at random. Some compounds were tested as several samples or in several runs, with calls that do not always agree.
experiment: qHTS Primary assay for Inhibitors of Plasmodium falciparum Dd2 growth in vitro; note: nearly all actives have a fitted effect of over 65% in size;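 for activity, negative = inhibition: plate controls were DMSO vehicle for no effect and reference drug for full effect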; details: P. falciparum Dd2 growth, SYBR Green, 72 h; series mostly up to 28.9 µM; activity, negative = inhibition: at the top concentration
In short: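 Readout: SYBR Green fluorescence, 485 nm excitation, 535 nm emission, after ~16 h lysis at 37C. Before that, Dd2-infected red cells (2.5% hematocrit) grew 72 h with compound, 29 uM top final concentration.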
Potency is the fitted concentration of half-maximal effect.

Structure (SMILES)	activity, negative = inhibition	outcome	Potency
COc1ccc(CN2C(=O)CO[C@H]3CN(C(=O)C4CC4)C[C@H]32)cc1	18.4% [at 44.1 µM] (inactive)	–	–
O=C(Cn1ccn2nc(-c3ccc(F)cc3)c(CO)c2c1=O)NCCC1=CCCCC1	–	inactive	–
Cc1nc([C@@H]2CN(C(=O)CCCc3nc4ccccc4s3)C[C@H]2C(N)=O)n[nH]1	-8.7% (inactive)	–	–
CN(C)C[C@@H]1CN(S(C)(=O)=O)C[C@H]1NC(=O)c1ccc2ncccc2c1	4.36% (inactive)	–	–
COC(=O)C1=C(C)N=C2SC=C(CC(=O)NCCC(C)C)N2C1c1ccccc1Cl (stereo not drawn)	-0.875% (inactive)	–	–
Cc1ccc(NC(=O)c2cnc(-c3ccccc3)nc2-c2ccncc2)cc1C	-4.94% (inactive)	–	–
COCc1nncn1C1CCN(C(=O)c2ccccc2F)CC1	-7.03% (inactive)	–	–
CCCn1c2ccccc2c2cnn(CC(=O)N(C)c3ccccc3CC)c(=O)c21	-15% (inactive)	–	–
O=C(NC1CCCc2c1[nH]c1ccc(F)cc21)c1n[nH]c2c1CCCC2 (stereo not drawn)	–	inactive	–
O=C(Nc1ccccc1Cl)N1CCc2nc3cc[nH]n3c(=O)c2C1	-0.962% [at 5.79 µM] (inactive)	–	–
Cn1ccnc1C(=O)N1CCC2(CC1)CN(c1ncccn1)CC2CO (stereo not drawn)	-6.56% (inactive)	–	–
Cc1nn(C)c(C)c1S(=O)(=O)N1CCC(c2noc(-c3ccccc3)n2)C1 (stereo not drawn)	8.68% [at 5.79 µM] (inactive)	–	–
O=C(O)Cn1ccc2cc(OCCc3cccc(-c4cccnc4)c3)cnc21	1.28% [at 44.1 µM] (inactive)	–	–
O=C(c1cccc2[nH]ccc12)N1C[C@@H](CO)[C@H](c2ccccn2)C1	9.59% (inactive)	–	–
O=c1n(-c2ccncc2)nc2n1CCN([S+](=O)([O-])c1cccc(C(F)(F)F)c1)C2	21.7% (inactive)	–	–
O=C1CO[C@H]2CN(C3CCC3)C[C@H]2N1Cc1ccc(OC(F)(F)F)cc1	–	–	10 µM (active)
COc1ccc(-c2cn3c(n2)sc2cc(C(=O)Nc4ccccc4F)ccc23)cc1	–	inactive	–
O=C1CO[C@H]2CN(C3CCOCC3)C[C@H]2N1c1ccccc1	-6.35% [at 44.1 µM] (inactive)	–	–
Cn1cncc1-c1nnc([C@H]2CCN(CC3CC3)C2)o1	-3.46% [at 44.1 µM] (inactive)	–	–
COCc1cc(C[C@@H]2CC[C@H](O)[C@@H](CN(CC3CCCCC3)CC3CCCCC3)O2)no1	–	–	3.16 µM (active)
Cc1ccc(NC2=C(c3ccc(C(F)(F)F)cc3)C(=O)c3ccccc32)cc1F	–	–	0.178 µM (active)
CN(Cc1ccc2c(c1)OCO2)C(=O)C1(C)CCOCC1	–	inactive	–
C[S+](=O)([O-])N1CC2(Cc3ccccc31)CN(C(=O)C1CC1)C2	-4.62% [at 44.1 µM] (inactive)	–	–
CN(CC(=O)N1CCCC(Cc2nncn2-c2ccccc2)C1)S(=O)(=O)c1cccs1 (stereo not drawn)	–	inactive	–
Cc1nn(-c2ccc(C(C)C)cc2)c(C)c1[C@@H]1C=C[C@@H](NC(=S)NCC(C)C)C1	–	–	12.6 µM (active)

Structure (SMILES)	activity, negative = inhibition	outcome	Potency
Cc1nc(N2CCOCC2)c2c(C(=O)NCc3cccc(Cl)c3)c(C)oc2n1	–	inactive	–
COc1ccc(-c2cn3c(C)c(C(=O)Nc4cc(C)cc(C)c4)sc3n2)cc1	-22.2% (inactive)	–	–
Cn1nc(-c2ccc(F)cc2)cc1[C@H]1CN2CC[C@H]1C[C@@H]2CNCc1ccccn1	–	–	2.82 µM (active)
O=C1CC(c2ccccc2)N(C(=O)C2CC2)CCCN(C(=O)Cc2cccc(F)c2)CCN1 (stereo not drawn)	-7.87% (inactive)	–	–
CCOc1ccc(NC(=O)N2c3ccccc3CC2c2noc(C3CCOCC3)n2)cc1 (stereo not drawn)	-12.3% (inactive)	–	–
O=C(CSc1oc(-c2ccc(F)cc2)nc1S(=O)(=O)c1ccc(Br)cc1)NC1CCCCC1	13.2% (inactive)	–	–
Cc1ccc(CN2C[C@H]3CN(C(=O)c4ccc5c(c4)OCO5)CCN3C2=O)cc1	–	inactive [at 44.1 µM]	–
C=CCNC(=O)N1CC[C@H]2CC(=O)N(CC(N)=O)CC[C@H]2C1	-18.1% [at 44.1 µM] (inactive)	–	–
COc1ccc(NC(=O)O[C@@H]2CO[C@H]3[C@@H]2OC[C@@H]3NC(=O)C2CCCCC2)cc1	-19.6% [at 44.1 µM] (inactive)	–	–
CC[C@@H](NC(=O)CC1CCN(Cc2ccccc2)CC1)C1CC(O)C1 (stereo partly drawn)	1.5% (inactive)	–	–
COc1ccccc1C(=O)N1CCCN(CCc2ccccc2)c2ccccc21	–	–	11.2 µM (active)
CCC(CC)c1cc([C@H]2CN3CC[C@H]2C[C@@H]3CNS(=O)(=O)Cc2ccccc2)nc(-c2ccncc2)n1	-9.02% (inactive)	–	–
CCOC(=O)CCNC(=O)N1CC[C@H]2C(=O)NCCCCCCN(Cc3ccncc3)[C@@H]2C1	-18.7% (inactive)	–	–
COCCn1ncc(N2CCC(C(=O)NCc3ccc(C)o3)C2)cc1=O (stereo not drawn)	-20.4% (inactive)	–	–
COc1ccccc1NC(=O)C1c2ccccc2C(=O)N(CC(C)C)C12CCCC2 (stereo not drawn)	–	–	3.55 µM (active)
CC(NC(=O)c1coc(COc2ccc3c(c2)OCO3)n1)c1ccc2[nH]ccc2c1 (stereo not drawn)	-11.9% (inactive)	–	–
Cc1ccccc1CNC(=O)c1ccc(NC(=O)N2CCCCc3ccccc32)cc1	–	inactive	–
COCc1nncn1C1CCN(C(=O)c2ccccc2OC(F)(F)F)CC1	–	–	10 µM (active)
CCNC(=O)N1C[C@@H]2OCC(=O)N(CCOC)[C@@H]2C1	1.69% [at 44.1 µM] (inactive)	–	–
CCCN1CCN(C(=O)CC2CCCN(c3cnn(CCOC)c(=O)c3)C2)CC1 (stereo not drawn)	–	inactive	–
CCCCN1C(=O)c2[nH]nc(-c3ccccc3O)c2C1c1cccc(OCc2ccccc2)c1 (stereo not drawn)	–	–	3.16 µM (active)
CCN(CCCNC(=O)Cn1ncc2c3ccccc3n(C)c2c1=O)Cc1ccccc1	-10.1% (inactive)	–	–
Cc1cccc(-n2nc(-c3c(C)nc4scc(CC(=O)NCc5ccco5)n4c3=O)cc2C)c1C	–	inactive	–
CC(C)N1C(=O)CO[C@H]2CCN(CCCc3ccccc3)CC[C@@H]21	–	inactive	–
COc1ccccc1C(=O)N1CCC(n2cnnc2C2CC2)CC1	8.5% (inactive)	–	–

Structure (SMILES)	activity, negative = inhibition	outcome	Potency
CNC(=O)N1CCCN(S(C)(=O)=O)C(c2ccccc2)CC(=O)NCC1 (stereo not drawn)	3.9% (inactive)	–	–
COc1ccc(-c2cc(N3CCCC(NC(=O)c4cc(F)ccc4Cl)C3)n[nH]2)cc1 (stereo not drawn)	–	–	8.91 µM (active)
O=C(NC1CCCC1)N1CCC(c2noc(-c3ccccc3)n2)C1 (stereo not drawn)	13.8% [at 5.79 µM] (inactive)	–	–
COc1ccc(NC(=O)C2CN(S(=O)(=O)c3cccnc3)CC23CCCCC3)cc1F (stereo not drawn)	–	inactive	–
O=C(N[C@@H]1CN(Cc2c(F)cccc2F)C[C@H]1CO)c1ccccc1	-18.3% (inactive)	–	–
COc1ccc(C(=O)N2CCC(Oc3ncccc3C(=O)N(C)C)C2)c(OC)c1 (stereo not drawn)	0.886% (inactive)	–	–
CC(=O)N1CC2(CCN(Cc3cccnc3)C2)Cc2ccccc21 (stereo not drawn)	-11.2% (inactive)	–	–
O=C1OC[C@@H]2CCN(Cc3cnc4ccccc4c3)Cc3ccc(F)cc3N12	–	–	5.62 µM (active)
O=C(C1CCCC1)N1CCCC(c2noc(COc3ccccc3)n2)C1 (stereo not drawn)	–	–	8.91 µM (active)
CCCOc1ccc(C2c3c(-c4ccccc4O)n[nH]c3C(=O)N2Cc2cccnc2)cc1 (stereo not drawn)	-2.57% (inactive)	–	–
CCNS(=O)(=O)c1cc(-c2nnc(Nc3cccc(C(F)(F)F)c3)c3ccccc23)ccc1C	-7.56% (inactive)	–	–
COCCNC(=O)CCc1cc2ccc(C)cc2[nH]c1=O	16% (inactive)	–	–
CCOC(=O)c1ccc(NC(=O)c2c(NCc3cccs3)sc3c2CCCC3)cc1	–	–	10 µM (active)
Cc1ccc(Nc2nnc(-c3ccc(C)c(S(=O)(=O)N4CCCCC4)c3)c3ccccc23)cc1	-8.84% (inactive)	–	–
CCN(CC)CCCNC(=O)c1cn(C)c2ccc(S(=O)(=O)N(C)C3CCCCC3)cc2c1=O	62% (inactive)	–	–
CCc1nc(-c2cc(S(=O)(=O)N3CCN(c4ccc(OC)cc4)CC3)ccc2OC)no1	–	inactive	–
Cc1nn(CC(=O)NCC2CCCO2)c(=O)c2nc(C(C)C)sc12 (stereo not drawn)	-21.8% (inactive)	–	–
O=C1OC[C@@H]2CCN(Cc3ccncc3)Cc3ccc(F)cc3N12	-5.94% [at 44.1 µM] (inactive)	–	–
CCOc1ccc(C(=O)N2CCC3(CC2)c2nccn2-c2ccccc2CN3C)cc1	–	inactive [at 5.79 µM]	–
Cc1nc(-c2ccccc2)cc([C@H]2CN3CC[C@H]2C[C@@H]3CNC2CCN(C)CC2)n1	-10.6% [at 44.1 µM] (inactive)	–	–
CC(C)(C)c1nc(C(=O)N2CCOCC2)n2ccccc12	-15.6% [at 44.1 µM] (inactive)	–	–
Cc1noc(C)c1C(=O)N1CC(N(Cc2cccnc2)CC(C)C)C1	–	inactive	–
CN(CC1CCOC1)C(=O)Nc1ccc(Cl)cc1 (stereo not drawn)	–	inactive [at 5.79 µM]	–
CCc1ccc(Sc2cc(C(=O)NCCCOC(C)C)c3ccccc3n2)cc1	-12.5% (inactive)	–	–
CCOC(=O)c1ccc(N2C(=O)c3[nH]nc(-c4ccccc4)c3C2c2ccc(C(C)C)cc2)cc1 (stereo not drawn)	–	–	7.94 µM (active)

Structure (SMILES)	activity, negative = inhibition	outcome	Potency
Cc1nn(-c2ccc(C(C)C)cc2)c(C)c1[C@@H]1C=C[C@@H](NC(=O)Nc2ccccc2)C1	–	–	11.2 µM (active)
COc1cccc(C(=O)c2sc3nc(-c4ccccc4)cc(C(F)(F)F)c3c2N)c1	-9.26% (inactive)	–	–
COCCNC(=O)CC[C@]12CC[C@](C)(O)C[C@H]1C(C)(C)C[C@@H]2NC(=O)c1ccc(C(F)(F)F)cc1	–	inactive	–
CS(=O)(=O)c1cnc(NCCc2cnc[nH]2)nc1C1CCCNC1 (stereo not drawn)	-2.1% (inactive)	–	–
Cc1ccc(Cc2ccccc2C(=O)N2C[C@@H](CN(C)CCO)[C@@H](CO)C2)cc1	-19.7% (inactive)	–	–
Cc1nc(-c2ccc(C(F)(F)F)cc2)cc([C@H]2CN3CC[C@H]2C[C@@H]3CNC(=O)C2CCC2)n1	-20.9% (inactive)	–	–
Cc1ccccc1NC(=O)N1CCC(CCNC(=O)c2ccoc2)CC1	2.98% (inactive)	–	–
Cc1cc(CN(C)C(=O)C2C3C(=O)N(Cc4ccc(C)c(C)c4)C[C@@]34C=C[C@@H]2O4)no1 (stereo partly drawn)	-14.8% (inactive)	–	–
c1ccc2c(c1)CCN2C1CN(Cc2cccc3ccccc23)C1	-22% (inactive)	–	–
Clc1ccc(-c2nnc3n2CCN(Cc2cccc4ccccc24)C3)cc1	5.45% (inactive)	–	–
CCOC(=O)c1ccccc1NC(=O)c1sc2nc(-c3ccc(F)cc3)cn2c1C	93.4% (inactive)	–	–
Cc1cccc(C)c1-c1nc(C(=O)N2CCN(c3ncccn3)CC2)n2ccccc12	–	–	inactive and 12.6 µM (active)
COc1ccc(C2Cn3nnc(-c4nc(-c5ccc(OC(C)C)cc5)no4)c3CO2)cc1 (stereo not drawn)	–	inactive	–
O=C(NCCc1ccccn1)C1CCCN(c2nc(-c3ccccc3)nc3c2CCC3)C1 (stereo not drawn)	-1.6% (inactive)	–	–
CNC(=O)[C@@H]1CN(C(=O)c2ccco2)C[C@H]1COC	7.02% (inactive)	–	–
Cc1nn(CCC#N)c(C)c1[C@@H]1C=C[C@@H](NS(=O)(=O)c2ccccc2)C1	–	inactive	–
O=C(CCS(=O)(=O)c1cc(Br)cc2c1N(C(=O)C1CC1)CC2)Nc1ccc(C(F)(F)F)cc1	–	–	1.12 µM (active)
O=C(c1ccc2cc[nH]c2n1)N1CCOCC1	13.4% [at 44.1 µM] (inactive)	–	–
O=[S+]1([O-])NCC2(CCCN(Cc3ccncc3)C2)Oc2ncccc21 (stereo not drawn)	116% (inactive)	–	–
CCOc1ccccc1NC(=O)N1c2ccccc2CC1c1nc(C(C)C)no1 (stereo not drawn)	-4.28% [at 5.79 µM] (inactive)	–	–
COc1ccc(Cl)cc1NC(=O)CSc1nc2ccccc2c2nc(-c3ccccc3)nn12	107% (inactive)	–	–
O=C1Nc2ccc(Br)cc2C(=O)N2CCN(C(=O)C3CCCCC3)C[C@H]12	2.95% [at 44.1 µM] (inactive)	–	–
Cc1ccccc1C(=O)NCc1cccnc1Oc1cccc(C(F)(F)F)c1	-19.3% (inactive)	–	–
